This note sets out measurements from PubChem BioAssay (EPA / NIEHS).

Molecules are shown by their SMILES. Where “and” joins values, the source holds several entries; their conditions need not be identical. Equal entries are not always repeated. Calls of active or inactive are those of the source. Rule for the calls: active = hit-call score of the fitted dose curve at least 0.9, where 1 is the maximum; inactive = score below 0.9.

Read-out in this assay: Actin alpha 1 (ACTA1), ACTA1 (gene 58)
Description: BSK_MyoF_ACTA1: BioMAP Diversity Plus: MyoF Assay for Actin alpha 1 (ACTA1) Biomarker Activity (AID 2284244). As to conditions: primary human lung fibroblasts. The procedure: BSK_MyoF is a cell-based, multiplexed-readout assay that uses lung fibroblasts, […], with measurements taken at 24 hours after chemical dosing in a microplate: 96-well plate.BSK_MyoF_ACTA1 is an assay component measured in the BSK_MyoF assay. It measures a-SMA antibody related to regulation of gene expression using ELISA technology.Data from the assay component BSK_MyoF_ACTA1 was analyzed at the endpoint, BSK_MyoF_ACTA1, in the positive analysis fitting direction relative to DMSO as the negative control and baseline of activity. Using a type of binding reporter, gain or loss-of-signal activity can be used to understand protein changes. To generalize the intended target to other relatable targets, this assay endpoint is annotated to the 'cell adhesion molecules' intended target family, where the subfamily is 'actin'.
The levels of cell surface (or secreted, indicated by the prefix "s") biomarker endpoints were measured by ELISA. Overt cytotoxicity to cells in confluent adherent cultures (all systems other than the BT system) was assessed by measuring total protein levels using sulforhodamine B (SRB) staining in parallel cultures at the time of biomarker measurements, indicated as SRB endpoints. For proliferation assays for adherent cell types, individual cell types are cultured at sub-confluence and relative cell numbers quantified by SRB staining at time points optimized for each system (48 h: 3C and CASM3C systems; 72 h: BT and HDF3CGF systems; 96 h: SAg system). SRB was performed by staining cells with 0.1% SRB after fixation with 10% TCA and reading wells at 560 nm.Viability and proliferation of PBMC (T cells) was quantified by Alamar Blue reduction for the SAg and BT systems. For PBMC viability (referred to as PBMC Cytotoxicity within the assay endpoint names), cells were plated (75,000/well in a 96-well plate) and then chemical samples added for 1 h before addition of activators, SEB and TSST-1 (20 ng/mL final concentration each). Cells were incubated for 90 h. Then, Alamar Blue (20 uL/well) (Invitrogen, Cat DAL1100) was added for 6 h, and the plates were read with a fluorescence microplate reader at 546/580 nm (excitation/emission). For PBMC proliferation, cells were plated and activated as above but incubated for only 16 h prior to addition of Alamar Blue. Plates were read after 6 h.
In the case of `NC(=O)c1c(Cl)cccc1Cl`, the result was inactive.

Regarding `CC=CC(=O)C1=C(C)C=CCC1(C)C`, the result was inactive.

Take `CC(=O)CCC=C(C)CCC=C(C)C`: the outcome was inactive. Take `CCCCCCCCCC(=O)OCC`: the AC50 was 26.9 µM (active). As to `CC(C)Cc1ccc(C(C)C(=O)O)cc1` (stereo not given), the result was inactive.

On to `CC1(C)[C@H](C=C(Cl)Cl)[C@H]1C(=O)OCc1cccc(Oc2ccccc2)c1`, for which the outcome was inactive.

In the case of `COc1ccccc1NC(=O)CC(C)=O`, the outcome was inactive. The same measure, in the same setting: then `c1ccc2c(c1)-c1ccc3ccc4cccc5cc-2c1c3c45`, with “inactive”; and `O=C(O)C(F)(F)C(F)(F)C(F)(F)C(F)(F)C(F)(F)C(F)(F)C(F)(F)C(F)F`, with “inactive”; and `CC1=CC(C)C(C=O)C(C)C1` (stereo not given) (tested in a mixture with another compound), with “inactive”. The same measure, in the same setting: the entry for `C=C(C)C(=O)OCCC(F)(F)C(F)(F)C(F)(F)C(F)(F)C(F)(F)C(F)(F)C(F)(F)C(F)(F)F` is “inactive”. Same read-out and setting: then `CC(C)(C)c1cccc(O)c1`, with “inactive”; and `O=C(O)C(F)(F)OC(F)(F)C(F)(F)OC(F)(F)C(F)(F)C(F)(F)C(F)(F)F`, with “inactive”. For `O=S(=O)(O)C(F)(F)C(F)(F)OC(F)(F)C(F)(F)F`, the outcome was inactive.

Consider `O=C1OC2(c3ccc(O)cc3Oc3cc(O)ccc32)c2ccccc21`, for which the result was inactive.

For `OCC(F)(OC(F)(F)C(F)(OC(F)(F)C(F)(F)C(F)(F)F)C(F)(F)F)C(F)(F)F` (stereo not given), the AC50 was 3.43 µM (active) and 4.31 µM (active). Take `CCCCCCCCCCCCS`: the AC50 is 18.6 µM (active).

As to `c1ccc(Sc2ccccc2)cc1`, the AC50 was 30.8 µM (active). Consider `Nc1ccc(N)c([N+](=O)[O-])c1`, for which the result was inactive. Take `C=C1CC/C=C(\C)CC[C@@H]2[C@@H]1CC2(C)C`: the AC50 was 14.9 µM (active). Turning to `CCOC(=O)C=Cc1ccccc1`, the outcome was inactive. On to `O=S1(=O)CC(Cl)(Cl)C(Cl)(Cl)C1`, for which the AC50 was 1.13 µM (active). Regarding `C=CC(=O)OCC(CO)(COC(=O)C=C)COC(=O)C=C`, the AC50 was 1.39 µM (active). As to `CC(=O)OCC=C(C)CCC=C(C)CCC=C(C)C`, the outcome was inactive.

Regarding `CCOC(=O)CCCCCCCCC(=O)OCC`, the result was inactive. Same read-out and setting: then `OCCN1CCOCC1`, with “inactive”; and `CCC(=O)OCC=Cc1ccccc1`, with “inactive”. On the same count and under the same terms, then `CC(=O)OC(C)(C)C1CC=C(C)CC1` (stereo not given), with “inactive”.

As to `CCCCCCCC1CCCC1=O` (stereo not given), the outcome was inactive.

On to `C=C(F)C(=O)OC(C(F)(F)F)C(F)(F)F`, for which the outcome was inactive.
